# Source: PubChem BioAssay (Tox21)
# Inconclusive results are not listed. Entries that show only a call come without a potency. Calls of active or inactive are those of the source. Calls come from the whole dose curve; as a rule, active = well fitted curve in the direction sought with a large enough effect in the repeat runs; inconclusive = weak or mixed curves; inactive = no such curve, though single readings can be large; an effect the other way counts as inactive or inconclusive.
# Test system: not listed separately
# Experiment: qHTS assay to identify small molecule antagonists of the constitutive androstane receptor (CAR) signaling pathway - cell viability counter screen (AID 1224837); note: nearly all actives have a fitted effect of over 45% in size
# Settings: HepG2-CYP2B6-hCAR viability, CellTiter-Fluor, 23 h, co-treated with 50 nM CITCO; series mostly up to 92.4 µM
# Summary of the method: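 To flag cytotoxic false antagonists, HepG2 hCAR/CYP2B6-2.2kb cells were treated 23 hr with 15-concentration compound series and 50 nM CITCO at 37 C/5% CO2; CellTiter-Fluor fluorescence was the measured end point.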
row,Structure (SMILES),Potency
1,CNC(=O)Oc1ccccc1OC(C)C,inactive
2,CN(N=O)c1ccccc1,inactive
3,C1CN2CCN1CC2,inactive
4,CCCN(CCC)c1c([N+](=O)[O-])cc(C(F)(F)F)cc1[N+](=O)[O-],inactive
5,CC(C)C#N,inactive
6,BrCCBr,inactive
7,C=CCO,inactive
8,O=[N+]([O-])c1ccc(Oc2ccc(Cl)cc2Cl)cc1,inactive
9,NCCc1ccc(O)cc1,inactive
10,CON(C)C(=O)Nc1ccc(Cl)c(Cl)c1,inactive
11,C1CC2OC2CC1C1CO1 (configuration not stated),inactive
12,c1ccc(OP(Oc2ccccc2)Oc2ccccc2)cc1,inactive
13,CC(C)(C)OOC(C)(C)C,inactive
14,CCCN(CCC)N=O,inactive
15,C[C@]12CC[C@H]3[C@@H](CC[C@@]45O[C@@H]4C(O)=C(C#N)C[C@]35C)[C@@H]1CC[C@@H]2O,inactive
16,CN(C)[C@@H]1C(=O)C(C(N)=O)=C(O)[C@@]2(O)C(=O)C3=C(O)c4c(O)cccc4[C@@](C)(O)[C@H]3C[C@@H]12,inactive
17,O=NN1CCCCCCC1,inactive
18,CCOC(=O)c1ccccc1C(=O)OCC,inactive

row,Structure (SMILES),Potency
1,c1cc2c3c(cccc3c1)CC2,inactive
2,O=c1n(Cl)c(=O)n(Cl)c(=O)n1Cl,inactive
3,CCC(C)(CC)c1cc(NC(=O)c2c(OC)cccc2OC)on1,inactive
4,Cc1ccc(N)cc1Cl,inactive
5,Nc1ccccc1C(=O)O,inactive
6,COC(=O)c1ccccc1N,inactive
7,ClCc1cccnc1,inactive
8,COC(=O)NC(=S)Nc1ccccc1NC(=S)NC(=O)OC,inactive
9,COC(=O)NS(=O)(=O)c1ccc(N)cc1,inactive
10,CCC[CH2][Sn]([Cl])([Cl])[Cl],inactive
11,Cc1cc(Cl)ccc1O,inactive
12,NCC(O)c1ccc(O)cc1 (configuration not stated),inactive
13,CN1C(=O)CN=C(c2ccccc2)c2cc(Cl)ccc21,inactive
14,CCc1cccc(C)c1N(C(=O)CCl)C(C)COC (configuration not stated),inactive
15,Cn1cc(-c2ccccc2)c(=O)c(-c2cccc(C(F)(F)F)c2)c1,inactive
16,CN=C=S,inactive
17,CCCCOC(=O)c1ccccc1C(=O)OCCCC,inactive
18,CC(=O)C=C(C)C,inactive

# Biological target: Nuclear receptor subfamily 1 group I member 3 (Homo sapiens) (UniProt Q14994)
# Experiment: qHTS assay to identify small molecule antagonists of the constitutive androstane receptor (CAR) signaling pathway (AID 1224838);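 note: HepG2 cells stably expressing hCAR with CYP2B6 luciferase reporter stimulated by CITCO; nearly all actives have a fitted effect of over 40% in size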
# Settings: HepG2-CYP2B6-hCAR luciferase, CITCO-stimulated, 24 h; series mostly up to 92.4 µM
# Summary of the method: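 Human hepatoma HepG2 cells expressing hCAR and a CYP2B6 promoter (2.2 kb) luciferase construct; compound titration (15 points) with 50 nM CITCO final, 24 h at 37 C/5% CO2; luminescence via ONE-Glo after 30 min at room temperature.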
# Chain of Nuclear receptor subfamily 1 group I member 3 (Homo sapiens) (Q14994 whole entry, looked up): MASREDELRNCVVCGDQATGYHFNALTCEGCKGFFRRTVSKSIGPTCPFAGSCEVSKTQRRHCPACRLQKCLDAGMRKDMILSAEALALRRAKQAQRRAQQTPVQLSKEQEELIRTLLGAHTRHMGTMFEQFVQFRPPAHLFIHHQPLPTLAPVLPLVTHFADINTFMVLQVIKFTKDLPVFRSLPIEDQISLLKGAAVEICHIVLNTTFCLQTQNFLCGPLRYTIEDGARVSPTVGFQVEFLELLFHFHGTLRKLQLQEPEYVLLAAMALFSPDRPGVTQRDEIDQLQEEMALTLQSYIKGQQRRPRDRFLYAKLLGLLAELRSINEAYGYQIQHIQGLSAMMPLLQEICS
row,Structure (SMILES),Potency
1,CNC(=O)Oc1ccccc1OC(C)C,inactive
2,CN(N=O)c1ccccc1,inactive
3,C1CN2CCN1CC2,inactive
4,CCCN(CCC)c1c([N+](=O)[O-])cc(C(F)(F)F)cc1[N+](=O)[O-],inactive
5,CC(C)C#N,inactive
6,BrCCBr,inactive
7,C=CCO,inactive
8,O=[N+]([O-])c1ccc(Oc2ccc(Cl)cc2Cl)cc1,inactive
9,NCCc1ccc(O)cc1,inactive
10,CON(C)C(=O)Nc1ccc(Cl)c(Cl)c1,inactive
11,C1CC2OC2CC1C1CO1 (configuration not stated),inactive
12,c1ccc(OP(Oc2ccccc2)Oc2ccccc2)cc1,inactive
13,CC(C)(C)OOC(C)(C)C,inactive
14,CCCN(CCC)N=O,inactive
15,C[C@]12CC[C@H]3[C@@H](CC[C@@]45O[C@@H]4C(O)=C(C#N)C[C@]35C)[C@@H]1CC[C@@H]2O,inactive
16,CN(C)[C@@H]1C(=O)C(C(N)=O)=C(O)[C@@]2(O)C(=O)C3=C(O)c4c(O)cccc4[C@@](C)(O)[C@H]3C[C@@H]12,inactive
17,O=NN1CCCCCCC1,inactive
18,CCOC(=O)c1ccccc1C(=O)OCC,inactive

row,Structure (SMILES),Potency
1,c1cc2c3c(cccc3c1)CC2,inactive
2,O=c1n(Cl)c(=O)n(Cl)c(=O)n1Cl,inactive
3,CCC(C)(CC)c1cc(NC(=O)c2c(OC)cccc2OC)on1,inactive
4,Cc1ccc(N)cc1Cl,inactive
5,Nc1ccccc1C(=O)O,inactive
6,COC(=O)c1ccccc1N,inactive
7,ClCc1cccnc1,inactive
8,COC(=O)NC(=S)Nc1ccccc1NC(=S)NC(=O)OC,inactive
9,COC(=O)NS(=O)(=O)c1ccc(N)cc1,inactive
10,CCC[CH2][Sn]([Cl])([Cl])[Cl],inactive
11,Cc1cc(Cl)ccc1O,inactive
12,NCC(O)c1ccc(O)cc1 (configuration not stated),inactive
13,CN1C(=O)CN=C(c2ccccc2)c2cc(Cl)ccc21,inactive
14,CCc1cccc(C)c1N(C(=O)CCl)C(C)COC (configuration not stated),inactive
15,Cn1cc(-c2ccccc2)c(=O)c(-c2cccc(C(F)(F)F)c2)c1,inactive
16,CN=C=S,inactive
17,CCCCOC(=O)c1ccccc1C(=O)OCCCC,inactive
18,CC(=O)C=C(C)C,inactive
